Consider 44 compounds from paper PMC4336329 (PLoS ONE, 2015).

Among all 310,000 compounds or so, about 14,000 (4.5%) showed an effect of 50% or more. Effects have a minus sign here. This is one part of a sample in which strong results are shown more often than they occur.
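Also: peak tail current of the secondary pulse compared with the same well before compound.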

For the experiment, the target named is human ether-à-go-go-related gene (hERG) potassium channel (human, UniProt Q12809). Briefly: primary screen, population patch clamp on CHO cells stably expressing hERG; higher = less effect of the substance.
Sequence of human ether-à-go-go-related gene (hERG) potassium channel (Q12809 whole entry, looked up): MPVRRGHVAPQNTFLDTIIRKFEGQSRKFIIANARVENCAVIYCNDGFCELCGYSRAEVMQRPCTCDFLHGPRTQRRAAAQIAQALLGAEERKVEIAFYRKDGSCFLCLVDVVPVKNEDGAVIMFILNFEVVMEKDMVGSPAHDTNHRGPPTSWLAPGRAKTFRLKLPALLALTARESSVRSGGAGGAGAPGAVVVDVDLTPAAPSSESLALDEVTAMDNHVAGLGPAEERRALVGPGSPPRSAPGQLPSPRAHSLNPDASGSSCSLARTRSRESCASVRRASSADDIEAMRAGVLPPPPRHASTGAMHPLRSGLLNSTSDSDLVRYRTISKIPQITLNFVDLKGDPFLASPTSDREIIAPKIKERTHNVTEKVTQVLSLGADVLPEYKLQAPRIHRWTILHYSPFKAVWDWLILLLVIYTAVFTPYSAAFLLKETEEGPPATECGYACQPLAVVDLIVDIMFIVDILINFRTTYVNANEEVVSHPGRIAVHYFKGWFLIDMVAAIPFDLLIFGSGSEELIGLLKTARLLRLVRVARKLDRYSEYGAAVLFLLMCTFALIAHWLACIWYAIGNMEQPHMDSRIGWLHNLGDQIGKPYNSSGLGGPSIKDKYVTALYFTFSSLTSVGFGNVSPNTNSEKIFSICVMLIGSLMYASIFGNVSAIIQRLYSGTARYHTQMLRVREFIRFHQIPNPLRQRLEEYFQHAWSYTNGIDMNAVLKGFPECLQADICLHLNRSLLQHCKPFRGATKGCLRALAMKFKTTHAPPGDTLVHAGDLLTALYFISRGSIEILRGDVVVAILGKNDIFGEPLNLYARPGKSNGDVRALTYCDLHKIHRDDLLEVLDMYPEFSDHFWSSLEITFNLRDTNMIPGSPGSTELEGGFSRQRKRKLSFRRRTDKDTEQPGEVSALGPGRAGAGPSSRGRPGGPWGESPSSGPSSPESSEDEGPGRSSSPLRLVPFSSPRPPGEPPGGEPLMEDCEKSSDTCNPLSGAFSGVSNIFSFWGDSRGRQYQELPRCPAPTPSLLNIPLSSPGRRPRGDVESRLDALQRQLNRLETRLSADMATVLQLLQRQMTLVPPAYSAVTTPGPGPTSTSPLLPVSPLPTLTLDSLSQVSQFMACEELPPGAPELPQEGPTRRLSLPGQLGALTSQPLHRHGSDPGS
`CC(C)N(Cc1ccco1)/N=C/c1c(O)n(Cc2ccccc2)c(=O)[nH]c1=O`: the “hERG current change (%, negative = inhibition) at 10uM” value is 8.85%. `O=C(NCCc1cccc(F)c1)C1CCCN(c2nc3ccccc3s2)C1` (centres unmarked): the “hERG current change (%, negative = inhibition) at 10uM” value is on record as 7.76%. The same measure for `O=C(NCc1ccco1)c1cc2ccccc2o1`: 11.8%; for `O=C(CN1CCOc2ccccc21)N1CCC(Cc2ccccc2)CC1`: -26.3%; for `CCn1nc(C(=O)OCC(=O)c2cc(C)n(Cc3cccs3)c2C)c2ccccc2c1=O`: 7.14%. The same measure for `c1ccc(Oc2cccc(OCCCCN3CCCC3)c2)cc1`: -78.3%; for `Nn1cnnc1SCC(=O)N1CCc2ccccc2C1`: -12.8%. The same measure for `O=C(Nc1ccccc1C(=O)NC1CC1)c1ccccc1`: 12.9%. In the case of `Cc1nn(-c2ccccc2)c(N2CCCCC2)c1/C=N/NC(=O)c1ccncc1`, the “hERG current change (%, negative = inhibition) at 10uM” value was 7.3%. The same measure for `CN1CCN(C(=O)c2cnn3c2NC(c2ccccc2)CC3C(F)(F)F)CC1` (centres unmarked): 17.1%. Turning to `O=C1CC2CS(=O)(=O)CC2N1c1ccc(Cl)cc1Cl` (centres unmarked), the “hERG current change (%, negative = inhibition) at 10uM” value was determined as 5.75%. Consider `CCn1cnc2cc(NCc3ccc(Br)cc3)ccc21`, for which the “hERG current change (%, negative = inhibition) at 10uM” value is -61.3%.

For the compound `O=C(/C=C/c1ccc(Cl)cc1)NC(=S)N1C[C@H]2C[C@H](C1)c1cccc(=O)n1C2`, the “hERG current change (%, negative = inhibition) at 10uM” value is -53.1%. Then `COc1cccc(NC(=O)CCS(=O)(=O)c2cccs2)c1`, with 14%. The same measure for `COc1ccc(C2(O)CCN(CCCCOc3ccccc3)CC2)cc1`: -70.6%. The same measure for `Cc1cc(N2CCOCC2)nc2ccc(NC(=S)NC(C)C)cc12`: -12.4%; for `COc1ccc(S(=O)(=O)N2CCOCC2)cc1NC(=O)c1sccc1C`: -3.22%; for `O=C(NC1CCCCC1)c1ccc(S(=O)(=O)N2CCCCC2)cc1`: -6.43%.

`Cc1ccccc1OCC(O)CN1C(=O)c2ccccc2C1=O` (centres unmarked): the “hERG current change (%, negative = inhibition) at 10uM” value was 4.28%. The same measure for `Cc1cc(S(=O)(=O)Nc2ccc(N(C)C)cc2)c(C)s1`: 0.71%; for `Cc1ccc(NC(=O)c2ccc(OC(F)F)cc2)cc1S(=O)(=O)N(C)C`: -10.4%. The same measure for `COC(=O)C1=C(c2ccc(S(C)(=O)=O)cc2)C[C@@H]2CC[C@H]1N2C(=O)NCCNC(C)=O`: 14.6%. The same measure for `O=C(Nc1ccccc1C(F)(F)F)c1ccc(CN2CCC(Cc3ccccc3)CC2)cc1`: -42.4%; for `Cn1c(=O)c2c(nc(SCCN3CCOCC3)n2C)n(C)c1=O`: 16.9%.

With `O=C(Cn1ncc2c3ccccc3n(Cc3ccccc3)c2c1=O)NC1CCCC1`, the “hERG current change (%, negative = inhibition) at 10uM” value was 10.1%. Then `O=C(O)C(=O)O.OC(COC(c1ccc(F)cc1)c1ccc(F)cc1)CN1CCCC1` (centres unmarked), with -70.6%. Consider `CCOC(=O)C1(Cc2ccccc2)CCN(Cc2cnn(-c3ccccc3)c2)CC1`, for which the “hERG current change (%, negative = inhibition) at 10uM” value was -81.4%. The same measure for `COc1ccc(-c2cc(C)no2)cc1S(=O)(=O)N1CCN(C(=O)c2ccco2)CC1`: -6.28%; for `CC1(C)Cc2c(cnn2-c2ccc(F)cc2)C(NC(=O)CCCN2CCCCC2=O)C1` (centres unmarked): 2.89%; for `Cc1c(C(=O)NCc2ccco2)oc2ccc(S(=O)(=O)N3CCC4(CC3)OCCO4)cc12`: -19.7%. The same measure for `COc1ccc(C(=O)C[n+]2cc(-c3ccc(OC)cc3)n3c2CCCC3)cc1.[Br-]`: -10.1%; for `Cc1ccc2nc(SCc3nnc(-c4ccccc4Br)o3)[nH]c2c1`: -6.41%. Then `O=C(CN1CCN(C(=O)C2CCCO2)CC1)Nc1cc(Cl)ccc1Cl` (centres unmarked), with -61.9%; and `CCc1c(C(=O)NNC(=S)NC2CCCCC2)csc1C`, with 16.3%. Regarding `c1ccc(-c2[nH]ncc2CN2CCN(Cc3ccc4c(c3)OCO4)CC2)cc1`, the “hERG current change (%, negative = inhibition) at 10uM” value is reported as -37.9%. The same measure for `COc1ccc(C)cc1S(=O)(=O)NCC(c1cccnc1)N1CCc2ccccc2C1` (centres unmarked): -25.3%; for `COc1ccc(Cn2c(-c3ccc(Br)cc3)c[n+]3ccccc23)cc1.[Br-]`: -8.08%. Regarding `Cc1ccc(C(=O)NC(=S)Nc2ccc(N3CCOCC3)cc2)cc1C`, the “hERG current change (%, negative = inhibition) at 10uM” value was -7.53%. The same measure for `O=c1cc([O-])n(Cc2ccc(F)cc2)c(=O)[nH]1.[NH4+]`: 21.7%; for `OCCC1CN(Cc2cccc(O)c2)CCN1CCc1ccccc1` (centres unmarked): -24.4%.

For the compound `O=C(C1CCCN(S(=O)(=O)c2cc(Cl)ccc2Cl)C1)N1CCCCCC1` (centres unmarked), the “hERG current change (%, negative = inhibition) at 10uM” value is -62.4%. As to `O=[N+]([O-])c1ccc(NC(=S)N2CCN(c3ccc(F)cc3)CC2)cc1`, the “hERG current change (%, negative = inhibition) at 10uM” value is recorded as 3.73%. The same measure for `COc1ccc(OC)c(N2C(=O)NC(=O)/C(=C/c3ccc([N+](=O)[O-])s3)C2=O)c1`: 12.9%; for `O=C(CN1CCN(S(=O)(=O)N2CCCCCC2)CC1)Nc1ccc(F)cc1`: -74.9%.
